Laboratory results reported in PubChem BioAssay.
Calls of active or inactive are those of the source.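 Rule for the calls, unless noted: active = fluorescence slope higher than the sample average by over 3 SD (cut at about -0.22 in these data, passing the limit was not always enough); inactive = the rest.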

Assays:
[1] = inhibitors of TNFa-induced NFkB p65 translocation, primary screen, imaging, HUVEC, MLSMR starter and 10KST1 sets (AID 438;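 active = inhibition above 20% together with a positive visual image hit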;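 note: compound added about 3h40 before a 20 min TNFalpha stimulation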;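 for inhibition: signal is the nuclear over cytoplasmic p65 intensity ratio per well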); conditions: HUVEC TNFa-induced p65 nuclear translocation; cell count: measured here: nuclei count (cytotoxicity indicator), at 2.08 µM; inhibition: at 2 µM, stronger effect = higher value, 0% TNFa-plus-vehicle, 100% no-TNFa wells
[2] = reduction of polyQ htt aggregates in cells – imaging, exon1htt(103Q)mCFP cells, high-content imaging, primary screen (AID 483;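 active = visual image review flags a hit and inhibition of aggregation exceeds 20%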;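 note: compound exposure lasted 3 days before fixation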;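 for nuclei count: percent of the per-plate median nuclei count of sample wells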); conditions: exon1htt(103Q)mCFP cell line, aggregate imaging, at 2 µM; inhibition of aggregation: stronger effect = higher value; nuclei count: measured here: cell count, toxicity
[3] = endothelial E-selectin expression blockers – imaging, HUVEC, immunofluorescence, MLSMR starter and 10KST1 sets, primary screen (AID 487;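 active = visually confirmed hit in the image check and inhibition above 20%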;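 for inhibition: signal is fraction of cell area covered by stained E-selectin grains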;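 for nuclei count: 100% = median nuclei count of all wells on the same plate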); conditions: HUVEC TNFalpha-induced E-selectin immunofluorescence imaging, at 2 µM; inhibition: stronger effect = higher value; nuclei count: measured here: cell number, toxicity
[4] = biological target: Voltage-gated potassium channel subunit beta-2 (Rattus norvegicus) (UniProt P62483); test: inhibitors of rat Kvbeta2 reductase activity – biochemical, NADPH fluorescence, primary screen (AID 622); conditions: recombinant KvBeta, 4-cyanobenzaldehyde reduction, at 10 µM, stronger effect = higher value;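 note: slope of raw intensity against log time taken from 70 to 1610 s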
Voltage-gated potassium channel subunit beta-2 (Rattus norvegicus), sequence (P62483 whole entry, looked up): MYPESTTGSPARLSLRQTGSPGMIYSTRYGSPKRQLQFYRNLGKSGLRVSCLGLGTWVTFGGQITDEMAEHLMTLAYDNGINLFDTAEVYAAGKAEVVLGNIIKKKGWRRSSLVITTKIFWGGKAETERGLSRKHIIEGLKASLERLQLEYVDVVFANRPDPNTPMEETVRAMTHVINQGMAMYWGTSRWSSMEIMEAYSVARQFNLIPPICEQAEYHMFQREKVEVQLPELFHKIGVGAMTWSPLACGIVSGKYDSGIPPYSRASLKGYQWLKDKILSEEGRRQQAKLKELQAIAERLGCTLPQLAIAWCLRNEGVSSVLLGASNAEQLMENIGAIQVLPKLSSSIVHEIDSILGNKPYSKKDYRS

[5] = biological target: Voltage-gated potassium channel subunit beta-2 (Rattus norvegicus) (UniProt P62483); test: enhancers of rat Kvbeta2 NADPH turnover – biochemical, NADPH fluorescence, primary screen (AID 623;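 active = NADPH fluorescence slope more negative than the mean of all samples by about 3 SD, 99.7% confidence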;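 note: fluorescence intensity change per second fitted from 20 to 320 s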); conditions: Recombinant KvBeta, NADPH fluorescence decrease slope, 10 min; at 10 µM; stronger effect = lower value
[6] = biological target: Alpha-2C adrenergic receptor (Homo sapiens) (UniProt P18825); test: compounds altering alpha2C-coupled GIRK flux – cell-based, HEK293 alpha2C/GIRK1/2, thallium flux, primary screen (AID 624;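 active = fluorescence slope after compound addition differing from the mean of all screened samples at 99.7% confidence, in either direction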;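 note: slope of fluorescence ratio to pre-addition baseline per second over 15 to 24 s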); conditions: thallium flux BTC fluorescence, at 10 µM, actives lie on both sides
Alpha-2C adrenergic receptor (Homo sapiens), sequence (P18825 whole entry, looked up): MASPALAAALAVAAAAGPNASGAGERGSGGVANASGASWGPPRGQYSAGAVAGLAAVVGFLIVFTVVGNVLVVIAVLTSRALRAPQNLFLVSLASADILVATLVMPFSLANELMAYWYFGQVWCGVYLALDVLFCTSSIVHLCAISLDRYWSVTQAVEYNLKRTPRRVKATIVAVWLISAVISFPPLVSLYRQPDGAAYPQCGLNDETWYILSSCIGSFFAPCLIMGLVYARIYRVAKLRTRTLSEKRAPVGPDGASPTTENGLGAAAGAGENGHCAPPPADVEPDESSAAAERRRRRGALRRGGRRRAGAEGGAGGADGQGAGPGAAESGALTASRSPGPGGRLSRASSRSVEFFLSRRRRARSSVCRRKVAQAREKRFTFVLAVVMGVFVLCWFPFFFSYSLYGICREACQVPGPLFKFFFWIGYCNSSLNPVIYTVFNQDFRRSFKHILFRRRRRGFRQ

[7] = blockers of RIG-like receptor reporter activation – cell-based, Sendai virus stimulus, luciferase, 10K MLSCN set, TLR/RLR signaling modifier project, primary screen (AID 602276;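 active = inhibition at or above 50% at 10 µM; inactive = inhibition below 50%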;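 note: firefly luciferase from ISG56 promoter only with Renilla not read in this screen; 0% = Sendai virus plus DMSO and 100% = medium plus DMSO without virus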); conditions: HEK293 RL24 IRF3 luciferase reporter, at 10 µM, stronger effect = higher value
[8] = TLR3 IRF3 reporter activation blockers – cell-based, poly I:C stimulus, luciferase, 10K MLSCN set, primary screen (AID 602277;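 active = inhibition of the reporter signal at or above 50%; inactive = inhibition below 50%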); conditions: HEK293-TLR3 RL24 IRF3 luciferase reporter, at 10 µM, stronger effect = higher value

| Structure (SMILES) | cell count [1] | inhibition [1] | inhibition of aggregation [2] | nuclei count [2] [%] | inhibition [3] | nuclei count [3] [%] | fluorescence slope [4] | NADPH fluorescence slope [5] | slope [6] | inhibition [7] | inhibition [8] |
| --- | --- | --- | --- | --- | --- | --- | --- | --- | --- | --- | --- |
| O=C(Nc1ccc(F)cc1)NC1CCN(Cc2nnnn2Cc2ccco2)CC1 | 849 | 0% (inactive) | -19.5% (inactive) | 94.3 | -2.9% (inactive) | 113 | -0.501 (inactive) | -4.4e-05 (inactive) | 0.00571 (inactive) | -9.98% (inactive) | 0.354% (inactive) |
| Cc1cc(C(F)F)n2nc(C(=O)Nc3ccc(S(=O)(=O)N4CCCCCC4)cc3)nc2n1 | 602 | -6.2% (inactive) | 9.9% (inactive) | 85.5 | -59.4% (inactive) | 96.2 | -0.566 (inactive) | 2.4e-05 (inactive) | 0.00419 (inactive) | 17.7% (inactive) | 22.1% (inactive) |
| COc1ccccc1CC(NC(C)=O)C(=O)NC1CCN(c2nnnn2-c2ccccc2)CC1 (stereo not drawn) | 761 | -5.5% (inactive) | -29.5% (inactive) | 63.6 | -19.7% (inactive) | 117 | -0.624 (inactive) | 1.1e-06 (inactive) | 0.00623 (inactive) | -1.4% (inactive) | 16.9% (inactive) |
| COc1ccc(S(=O)(=O)Cc2ccc(C(=O)N3CCOCC3)o2)cc1 | 551 | -0.2% (inactive) | -10.7% (inactive) | 93 | -79.8% (inactive) | 105 | -0.615 (inactive) | -2.5e-05 (inactive) | 0.0067 (inactive) | 8.1% (inactive) | 19.3% (inactive) |
| CCCNC(=O)C1=C(C)C(=O)OC12CCC(C)CC2 (stereo not drawn) | 666 | 1.6% (inactive) | -3.8% (inactive) | 115 | -28.8% (inactive) | 115 | -0.589 (inactive) | 1.9e-05 (inactive) | 0.00681 (inactive) | 3.82% (inactive) | 12% (inactive) |
| O=C(Nc1ccc(S(=O)(=O)N2CCCCCC2)cc1)c1ccco1 | 355 | 1.5% (inactive) | 12.9% (inactive) | 105 | -32.3% (inactive) | 126 | -0.434 (inactive) | -6.7e-05 (inactive) | 0.00521 (inactive) | -8.22% (inactive) | -19.4% (inactive) |
| O=C(CC(Cc1ccccc1)C(=O)O)NCCc1ccc2c(c1)OCO2 (stereo not drawn) | 775 | -6.3% (inactive) | -0.6% (inactive) | 107 | -161% (inactive) | 145 | -0.424 (inactive) | -3.2e-05 (inactive) | 0.00395 (inactive) | -2.67% (inactive) | 23.4% (inactive) |
| Cc1cc2c(=O)n(Cc3ccco3)c(SCC(=O)NCc3ccco3)nc2s1 | 502 | 3.1% (inactive) | 3.2% (inactive) | 84 | -50% (inactive) | 82.5 | -0.393 (inactive) | 1.9e-05 (inactive) | 0.00738 (inactive) | 14.9% (inactive) | 17.7% (inactive) |
| CCOC(=O)c1c(COC(=O)c2ccco2)nc2ccccc2[n+]1[O-] | 570 | 8.9% (inactive) | 8.4% (inactive) | 107 | -31.9% (inactive) | 120 | -0.392 (inactive) | -4.6e-05 (inactive) | 0.00397 (inactive) | 17.9% (inactive) | 15.1% (inactive) |
| COc1ccccc1-c1cc2nc(C)c(CCC(=O)NCc3ccco3)c(C)n2n1 | 688 | -7.7% (inactive) | -15.4% (inactive) | 115 | -41.8% (inactive) | 111 | -0.587 (inactive) | -4.5e-05 (inactive) | 0.00963 (inactive) | 18.9% (inactive) | 16.6% (inactive) |
| CCOC(=O)C1CCN(C(=O)CN(Cc2ccccc2)S(C)(=O)=O)CC1 | 370 | 2.3% (inactive) | -32.7% (inactive) | 102 | -78.2% (inactive) | 115 | -0.422 (inactive) | -5.7e-05 (inactive) | 0.00496 (inactive) | 10% (inactive) | 7.77% (inactive) |
| CCc1c(C(=O)Nc2cc(C)ccc2OC)[nH]c(C)c1C(C)=O | 313 | -1.7% (inactive) | -4.5% (inactive) | 65.3 | 2.7% (inactive) | 76.2 | -0.424 (inactive) | 1.1e-05 (inactive) | 0.00495 (inactive) | 23.1% (inactive) | 27.6% (inactive) |
| Cc1nnc(SCCn2c(N3CCC(Cc4ccccc4)CC3)nc3c2c(=O)[nH]c(=O)n3C)s1 | 432 | -1.1% (inactive) | -91.9% (inactive) | 79.6 | -2.5% (inactive) | 104 | -0.54 (inactive) | 3.5e-06 (inactive) | 0.00468 (inactive) | 1.88% (inactive) | 20.9% (inactive) |
| Cc1cc(C)n(C(=O)CCCCCC(=O)n2nc(C)cc2C)n1 | 440 | 5.5% (inactive) | 1.5% (inactive) | 116 | -195% (inactive) | 116 | -0.524 (inactive) | 8.7e-06 (inactive) | 0.0053 (inactive) | 18.5% (inactive) | 26.3% (inactive) |
| CC1CCN(S(=O)(=O)c2ccc(Br)s2)CC1 | 437 | 13% (inactive) | -1.9% (inactive) | 102 | -79.2% (inactive) | 108 | -0.489 (inactive) | 2.6e-05 (inactive) | 0.00656 (inactive) | 8.6% (inactive) | 20.9% (inactive) |
| CCOC(=O)c1c(C)n(C)c2c(C)cc(O)c(OC(C)=O)c12 | 292 | -5% (inactive) | -6.8% (inactive) | 96.7 | -12.4% (inactive) | 109 | -0.467 (inactive) | -7.1e-06 (inactive) | 0.00417 (inactive) | 4.23% (inactive) | -2.25% (inactive) |
| C=CCSc1nc2c(c(=O)[nH]c(=O)n2C)n1CC | 570 | -3% (inactive) | 6.3% (inactive) | 36.2 | -48% (inactive) | 96.3 | -0.499 (inactive) | -2.4e-05 (inactive) | 0.00669 (inactive) | -5.1% (inactive) | 22.4% (inactive) |
| Cc1nccn1CCCN1C(=O)OC2(CCCCC2)C1(C)O (stereo not drawn) | 350 | -3% (inactive) | 2.3% (inactive) | 113 | -4.4% (inactive) | 105 | -0.522 (inactive) | -3.8e-05 (inactive) | 0.00543 (inactive) | 4.87% (inactive) | 17.2% (inactive) |
| NC(=O)C1(N2CCCCC2)CCN(C(=O)Nc2ccccc2C(F)(F)F)CC1 | 312 | -3.2% (inactive) | 14.4% (inactive) | 91.9 | -133% (inactive) | 142 | -0.445 (inactive) | 6.2e-06 (inactive) | 0.00567 (inactive) | 11.1% (inactive) | 31.2% (inactive) |
| Cc1ccc(N(Cc2ccco2)C(=O)c2cccc(S(=O)(=O)N(C)C)c2)cc1 | 357 | 2.1% (inactive) | 25.6% (inactive) | 103 | 66% (inactive) | 97.5 | -0.393 (inactive) | -4.3e-06 (inactive) | 0.0037 (inactive) | 0.154% (inactive) | 14.9% (inactive) |
| CC(C)COc1ccc(C(=O)OCCN2CCOCC2)cc1 | 211 | 2.3% (inactive) | -8.6% (inactive) | 108 | -18.5% (inactive) | 116 | -0.636 (inactive) | 1.1e-05 (inactive) | 0.00666 (inactive) | -17.8% (inactive) | -15% (inactive) |
| COCCn1c(C)c(C(=O)O)sc1=S | 279 | 3.8% (inactive) | 8.1% (inactive) | 86.9 | -4.7% (inactive) | 104 | -0.416 (inactive) | 5e-06 (inactive) | 0.00261 (inactive) | 9.55% (inactive) | -6.08% (inactive) |
| CC1Cc2ccccc2N1C(=O)COC(=O)Cn1nnc(-c2ccccc2)n1 (stereo not drawn) | 543 | -9% (inactive) | -4.6% (inactive) | 96.1 | -39.7% (inactive) | 123 | -0.583 (inactive) | -4e-05 (inactive) | 0.00555 (inactive) | 11% (inactive) | 34.2% (inactive) |
| COC(=O)c1oc2ccc(Br)cc2c1NC(C)=O | 644 | -0.8% (inactive) | 35.6% (active) | 90.2 | -28.5% (inactive) | 112 | -0.575 (inactive) | -3.5e-05 (inactive) | 0.00664 (inactive) | 16.9% (inactive) | 30.7% (inactive) |
| CC(Oc1ccccc1)C(=O)Nc1ccc(S(=O)(=O)NCC2CCCO2)cc1 (stereo not drawn) | 377 | 5% (inactive) | 17.7% (inactive) | 81.9 | -84.8% (inactive) | 99.2 | -0.411 (inactive) | 1.4e-05 (inactive) | 0.00888 (inactive) | 20.7% (inactive) | 98.9% (active) |
| CC(=O)c1ccc(NC(=O)CSc2nnc(-c3ccoc3C)n2Cc2ccccc2)cc1 | 366 | -4.2% (inactive) | 5.2% (inactive) | 98.2 | -35.8% (inactive) | 99.5 | -0.432 (inactive) | -2e-09 (inactive) | 0.00468 (inactive) | -9.45% (inactive) | -12% (inactive) |
| O=c1c2cc3ccccc3n2cnn1Cc1ccccc1F | 345 | -8.5% (inactive) | 29.9% (inactive) | 89.6 | -105% (inactive) | 108 | -0.51 (inactive) | 3.1e-05 (inactive) | 0.00758 (inactive) | -21.7% (inactive) | -7.8% (inactive) |
| CCn1nnnc1SCC(=O)N1CCOCC1 | 707 | 11.3% (inactive) | -2% (inactive) | 122 | -0.6% (inactive) | 122 | -0.637 (inactive) | 3.1e-06 (inactive) | 0.0034 (inactive) | 14.6% (inactive) | 8.47% (inactive) |
